Most compounds without a hit are left out; they make up all but 1.7% or so of the library.
H9c2 TAG inh: inhibitors of triacylglycerol accumulation, primary screen, cell-based, uHTS, fluorescence, H9c2; actives 0.66% (n = 230,000); H9c2 cells, Nile Red lipid (TAG) fluorescence; cells loaded with 200 µM oleic acid; inhibition, % at 12.5 µM;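 active means pattern-corrected inhibition of lipid staining of at least 50% with the nuclear-stain viability signal not falling by more than 50%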
CHT allo act: CHT positive allosteric modulators, primary screen, cell-based, membrane potential dye, choline EC20; B-score at 10 µM; CHT-expressing cells; stronger effect = higher value; LV-AA mutant CHT in HEK293 cells; actives 0.49% (n = 310,000); High affinity choline transporter 1 (Homo sapiens), Q9GZV3; AID 488977, 2010;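 active means initial fluorescence not abnormally high and integrated response B-score, plate-corrected, over 3 SD above library mean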
Target sequence (Q9GZV3 whole entry, looked up): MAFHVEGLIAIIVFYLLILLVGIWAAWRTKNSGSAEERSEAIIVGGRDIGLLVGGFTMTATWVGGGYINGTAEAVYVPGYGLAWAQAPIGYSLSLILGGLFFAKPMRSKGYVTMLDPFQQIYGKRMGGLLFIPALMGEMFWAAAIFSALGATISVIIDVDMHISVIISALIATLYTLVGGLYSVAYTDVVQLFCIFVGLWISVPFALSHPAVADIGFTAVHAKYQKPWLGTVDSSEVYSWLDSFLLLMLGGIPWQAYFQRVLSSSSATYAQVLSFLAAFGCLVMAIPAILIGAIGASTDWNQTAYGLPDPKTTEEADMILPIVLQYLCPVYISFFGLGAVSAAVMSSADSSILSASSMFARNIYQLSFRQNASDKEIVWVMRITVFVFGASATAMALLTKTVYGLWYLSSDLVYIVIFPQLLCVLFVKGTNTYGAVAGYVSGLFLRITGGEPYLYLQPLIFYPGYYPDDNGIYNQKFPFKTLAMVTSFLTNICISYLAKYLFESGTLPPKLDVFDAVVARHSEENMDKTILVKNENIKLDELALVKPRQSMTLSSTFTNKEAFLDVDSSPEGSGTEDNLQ
beta cell repl: inducers of MIN6 beta-cell proliferation, primary screen, ATP luminescence, uHTS. actives 0.29% (n = 330,000). proliferation, % at 10 µM. MIN6 cells proliferation, ATPlite luminescence, 48 h; cells starved in 0.2% serum; 100% = growth in 10% serum;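 active means compounds whose signal lies at least 3.5 SD above the mean of all wells on their plate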
CHT block: inhibitors of human choline transporter CHT; CHT-expressing cells, membrane potential dye, choline response; stronger effect = lower value; B-score at 10 µM; AID 488975, 2010; actives 0.86% (n = 310,000);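 active means B-score over 3 SD under the library average, and starting fluorescence ratio not unusually high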;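 further: choline stimulus applied at its EC90 after an EC20 pre-addition; B-score computed on integrated fluorescence ratio after choline addition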
CHT block conf: CHT inhibitors, confirmation, cell-based, membrane potential dye, duplicate. shares compounds with CHT block. actives 70% (n = 2,400). CHT activity remaining % of control (stronger effect = lower value), % at 10 µM. CHT-expressing cells, choline membrane potential dye; LV-to-AA substituted CHT, HEK293 cells. AID 493221, 2011;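 active means choline transporter activity left, mean of duplicates at 10 µM, below buffer-only control mean minus 3 SD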;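 further: depolarization triggered by choline at its EC90 following an EC20 pre-addition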
HEK293 MPD ctr: membrane potential effects in parental HEK293, counter-screen for CHT inhibitor project, cell-based, membrane potential dye; shares compounds with CHT block; membrane potential ratio readout (active if shifted either direction beyond buffer ±3SD; no single direction) at 10 µM; actives 4% (n = 2,400); choline response; active = decrease or increase beyond buffer ±3SD;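 further: parental cells lack the transporter so any hit is non-specific; ratio is peak minus trough fluorescence over baseline after EC90 choline challenge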
Of the large screens only hits and unclear results are named; the others gave an inactive call (follow-up assays come after a bar, where shown).

COc1cccc(NC(=O)CN2C(=O)C(c3ccc(C)cc3)=NC23CCCCCC3)c1	none (no result: H9c2 TAG inh)
Cn1cc(C(=O)N2CCc3ccccc3C2)c(=O)c2cc(S(=O)(=O)N3CCOCC3)ccc21	CHT block -6.05 | CHT block conf inactive | HEK293 MPD ctr inactive
O=C(c1ccc(F)cc1)N1CCCC(C(=O)N2CCc3ccccc3C2)C1 (centres undefined)	none
O=C(CCS(=O)(=O)Cc1ccc(Cl)cc1)NCCc1ccccc1	none
O=S(Cc1ccccc1)CC(O)(c1ccccc1)c1ccccc1 (centres undefined)	CHT block -5.1 (no result: H9c2 TAG inh) | CHT block conf inactive | HEK293 MPD ctr inactive
CCc1nc2ccc(C(=O)NCCCn3ccnc3)cn2c1N(C)Cc1ccc(OC)cc1	none (no result: CHT allo act, beta cell repl, CHT block)
Cc1cccc(NC(=O)/C(=C\c2ccco2)NC(=O)c2cccs2)c1	none
Oc1c(Br)cc(Br)cc1C=NCc1ccc(F)cc1	CHT block -7.1 | CHT block conf 57% | HEK293 MPD ctr inactive
O=C(NC1CCCC1)C(c1cccnc1)N(CCc1ccccc1)C(=O)c1ccco1 (centres undefined)	CHT block -6 (no result: H9c2 TAG inh) | CHT block conf 55% | HEK293 MPD ctr inactive
CC(C)c1ccc(CNCc2ccccc2)cc1	CHT block -5.1 (no result: H9c2 TAG inh) | CHT block conf 42% | HEK293 MPD ctr -15
O=C(Nc1ccc(Cc2ccncc2)cc1)c1cc(F)c(F)cc1Cl	CHT block -8.5 | CHT block conf inactive | HEK293 MPD ctr inactive
COc1cc(C)c(Br)cc1S(=O)(=O)N1CCCC1	CHT block -5.1 | CHT block conf inactive | HEK293 MPD ctr inactive
O=C(C1CCN(CCCc2ccccc2)CC1)N(CCc1ccccc1)Cc1ccccc1	CHT block -8.2 (no result: H9c2 TAG inh) | CHT block conf 23% | HEK293 MPD ctr 3.5
CCOC(=O)C1CCCN(C(=O)Cc2c(F)cccc2Cl)C1 (centres undefined)	CHT block -5.7 (no result: H9c2 TAG inh) | CHT block conf 53% | HEK293 MPD ctr inactive
O=S(=O)(NCCN1CCN(S(=O)(=O)c2ccccc2F)CC1)c1ccccc1F	none (no result: CHT allo act, CHT block)
O=C(COC(=O)/C=C/c1ccc(F)cc1)Nc1ccccc1-c1ccccc1	none
CCOC(=O)c1c(CCl)nc2ccccc2c1C	CHT block -8.92 | CHT block conf 68.0% | HEK293 MPD ctr inactive
COc1ccc(N(CC(=O)NCCC2=CCCCC2)S(=O)(=O)c2ccc(C)cc2)cc1	none (no result: H9c2 TAG inh)
CN(Cc1ccc(C(C)(C)C)cc1)C(=O)C1CCN(C(=O)Nc2ccccc2)CC1	none
CCCCCCCCCCCCN1[C@@H](CC(C)=O)c2cc(C(F)(F)F)ccc2S1(=O)=O	none
OCCCNc1c2ccccc2nc2ccccc12	none (no result: H9c2 TAG inh)
CCCOc1ccc(C(CC(=O)O)NC(=O)CC(c2ccccc2)c2ccccc2)cc1 (centres undefined)	CHT block -6.8 (no result: H9c2 TAG inh) | CHT block conf 24% | HEK293 MPD ctr inactive
O=C(C1=C[C@@H](c2ccccc2)C[C@@H](OCCCCO)O1)N1CCOCC1	CHT block -10 | CHT block conf inactive | HEK293 MPD ctr inactive
O=C(CCl)N(C1CCCC1)C1CCS(=O)(=O)C1 (centres undefined)	CHT block -5.1 (no result: H9c2 TAG inh) | CHT block conf inactive | HEK293 MPD ctr inactive
CN(C)c1ccc(C(=O)c2ccc(O)cc2O)cc1	CHT block -6 | CHT block conf 61% | HEK293 MPD ctr inactive
